# Results from PubChem BioAssay (EPA / NIEHS).
# Records with an inconclusive call do not appear. The source made the active and inactive calls. How the source made its calls: active means hit-call score of the fitted dose curve at least 0.9, where 1 is the maximum; inconclusive means response in the unintended direction; inactive means score below 0.9.
# Assays:
# [1] = target: Estrogen receptor (Homo sapiens) (UniProt P03372); test: OT_ER_ERaERa_1440: Odyssey Thera (OT) 24-hour HEK293T Protein-Complementation Assay for Estrogen Receptor-alpha/-alpha Homodimer (AID 2283349);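 further: hits raise fluorescence above DMSO for agonists and antagonists alike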
# Sequence of Estrogen receptor (Homo sapiens) (P03372 whole entry, looked up, the tested form may be a part): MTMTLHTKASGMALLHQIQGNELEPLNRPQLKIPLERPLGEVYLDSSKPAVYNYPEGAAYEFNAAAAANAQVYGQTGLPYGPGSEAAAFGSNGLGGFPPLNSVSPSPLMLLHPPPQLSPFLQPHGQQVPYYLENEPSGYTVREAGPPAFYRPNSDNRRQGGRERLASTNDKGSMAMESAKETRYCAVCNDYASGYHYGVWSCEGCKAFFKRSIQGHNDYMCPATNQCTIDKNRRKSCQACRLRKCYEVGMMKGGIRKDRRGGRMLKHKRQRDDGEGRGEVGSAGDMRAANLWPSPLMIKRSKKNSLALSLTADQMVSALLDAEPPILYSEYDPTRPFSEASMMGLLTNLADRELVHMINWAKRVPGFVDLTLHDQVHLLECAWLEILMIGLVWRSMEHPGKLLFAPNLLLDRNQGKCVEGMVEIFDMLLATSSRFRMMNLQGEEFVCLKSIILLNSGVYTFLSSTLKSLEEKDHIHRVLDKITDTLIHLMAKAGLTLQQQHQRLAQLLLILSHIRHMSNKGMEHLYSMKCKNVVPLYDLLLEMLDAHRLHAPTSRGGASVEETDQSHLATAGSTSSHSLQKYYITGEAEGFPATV
# Summary of the method: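 Cells (HEK293T) carrying the fragment-tagged ERα LBD (aa 310-547) pair are treated with chemical for 24 hours. Nuclear and/or cytoplasmic fluorescence is then quantified on a laser scanning cytometer. Activity is scored as signal gain against DMSO.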
# [2] = target: Estrogen receptor (Homo sapiens) (UniProt P03372); test: OT_ER_ERaERa_0480: Odyssey Thera (OT) 8-hour HEK293T Protein-Complementation Assay for Estrogen Receptor-alpha/-alpha Homodimer (AID 2283351);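 further: rise in fluorescence from reassembled reporter fragments on ERα LBD homodimer in nucleus or whole cell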
# Summary of the method: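 HEK293T cells stably expressing a PCA pair of ER alpha LBD (residues 310-547) were dosed for 8 hours. The gain in fluorescence intensity, nuclear for agonists and whole-cell for antagonists, was measured by laser scanning cytometry against DMSO vehicle.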
# [3] = target: Estrogen receptor (Homo sapiens) + Estrogen receptor beta (Homo sapiens) (UniProt P03372+Q92731); test: OT_ER_ERaERb_0480: Odyssey Thera (OT) 8-hour HEK293T Protein-Complementation Assay for Estrogen Receptor-alpha/-beta Heterodimer (AID 2283352)
# Sequence of Estrogen receptor (Homo sapiens) + Estrogen receptor beta (Homo sapiens) (P03372 whole entry, looked up, the tested form may be a part): as above
# Sequence of Estrogen receptor (Homo sapiens) + Estrogen receptor beta (Homo sapiens) (Q92731 whole entry, looked up, the tested form may be a part): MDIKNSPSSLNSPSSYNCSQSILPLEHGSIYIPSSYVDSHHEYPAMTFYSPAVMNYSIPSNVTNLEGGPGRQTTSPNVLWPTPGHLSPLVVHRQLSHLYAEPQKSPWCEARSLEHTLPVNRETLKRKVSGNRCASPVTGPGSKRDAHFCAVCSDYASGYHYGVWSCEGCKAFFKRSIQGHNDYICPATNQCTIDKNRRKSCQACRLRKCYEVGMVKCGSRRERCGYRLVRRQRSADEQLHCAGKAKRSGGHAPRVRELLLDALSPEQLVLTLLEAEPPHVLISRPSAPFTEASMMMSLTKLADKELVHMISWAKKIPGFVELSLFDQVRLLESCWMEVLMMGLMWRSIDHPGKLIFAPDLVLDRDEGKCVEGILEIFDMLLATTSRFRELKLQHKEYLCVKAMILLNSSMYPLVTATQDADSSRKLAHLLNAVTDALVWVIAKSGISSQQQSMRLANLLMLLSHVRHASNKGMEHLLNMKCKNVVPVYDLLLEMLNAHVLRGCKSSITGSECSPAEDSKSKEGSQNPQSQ
# Summary of the method: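 HEK293T cells expressing ER-alpha/ER-beta LBD fusions to complementary reporter fragments were dosed with compound for 8 hours. Heterodimer formation was read as increased nuclear (agonist) or nuclear plus cytoplasmic (antagonist) mean fluorescence intensity versus DMSO vehicle.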
# [4] = target: Estrogen receptor beta (Homo sapiens) (UniProt Q92731); test: OT_ER_ERbERb_0480: Odyssey Thera (OT) 8-hour HEK293T Protein-Complementation Assay for Estrogen Receptor-beta/-beta Homodimer (AID 2283357);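 further: active means signal gain over DMSO baseline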
# Sequence of Estrogen receptor beta (Homo sapiens) (Q92731 whole entry, looked up, the tested form may be a part): as above
# Summary of the method: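 Homodimerization of ER-beta LBD measured by protein-fragment complementation in HEK293T; 8 h dosing; fixed, Draq5 counterstain; fluorescence intensity gain over DMSO baseline, positive fitting direction; laser scanning cytometry.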
# [5] = target: human Thyroid Receptor Alpha (TRa), THRA (gene 7067) (UniProt P10827); test: NVS_NR_hTRa_Antagonist: NovaScreen (NVS) Nuclear Receptor Binding Assay for human Thyroid Receptor Alpha Antagonism (TRa) (AID 2283362);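 further: activity is loss of signal relative to DMSO baseline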
# Sequence of human Thyroid Receptor Alpha (TRa), THRA (gene 7067) (P10827 whole entry, looked up): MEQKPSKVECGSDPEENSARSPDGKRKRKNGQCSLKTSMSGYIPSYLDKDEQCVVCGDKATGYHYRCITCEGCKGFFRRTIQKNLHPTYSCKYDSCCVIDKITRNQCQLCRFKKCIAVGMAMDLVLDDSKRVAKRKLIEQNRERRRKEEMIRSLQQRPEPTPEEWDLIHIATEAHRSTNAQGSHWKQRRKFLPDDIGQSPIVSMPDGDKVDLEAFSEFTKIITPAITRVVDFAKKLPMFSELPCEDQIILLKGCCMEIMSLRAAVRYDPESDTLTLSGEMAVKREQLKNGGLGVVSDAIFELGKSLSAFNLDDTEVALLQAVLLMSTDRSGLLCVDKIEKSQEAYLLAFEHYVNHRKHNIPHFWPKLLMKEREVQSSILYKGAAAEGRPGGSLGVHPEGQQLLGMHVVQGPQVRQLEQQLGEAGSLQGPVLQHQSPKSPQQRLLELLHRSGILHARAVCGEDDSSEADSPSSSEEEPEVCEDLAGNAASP
# Summary of the method: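 Cell-free binding assay on extracted receptor protein, read 1 h after chemical dosing by AlphaLISA chemiluminescence; loss of signal relative to DMSO baseline marks antagonism. Primary screen ran in duplicate at 25 uM, with concentration series for actives.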
# [6] = target: rat Mineralocorticoid Receptor (MR), Nr3c2 (gene 25672) (UniProt P22199); test: NVS_NR_rMR: NovaScreen (NVS) Nuclear Receptor Binding Assay for rat Mineralocorticoid Receptor (MR) (AID 2283355)
# Sequence of rat Mineralocorticoid Receptor (MR), Nr3c2 (gene 25672) (P22199 whole entry, looked up): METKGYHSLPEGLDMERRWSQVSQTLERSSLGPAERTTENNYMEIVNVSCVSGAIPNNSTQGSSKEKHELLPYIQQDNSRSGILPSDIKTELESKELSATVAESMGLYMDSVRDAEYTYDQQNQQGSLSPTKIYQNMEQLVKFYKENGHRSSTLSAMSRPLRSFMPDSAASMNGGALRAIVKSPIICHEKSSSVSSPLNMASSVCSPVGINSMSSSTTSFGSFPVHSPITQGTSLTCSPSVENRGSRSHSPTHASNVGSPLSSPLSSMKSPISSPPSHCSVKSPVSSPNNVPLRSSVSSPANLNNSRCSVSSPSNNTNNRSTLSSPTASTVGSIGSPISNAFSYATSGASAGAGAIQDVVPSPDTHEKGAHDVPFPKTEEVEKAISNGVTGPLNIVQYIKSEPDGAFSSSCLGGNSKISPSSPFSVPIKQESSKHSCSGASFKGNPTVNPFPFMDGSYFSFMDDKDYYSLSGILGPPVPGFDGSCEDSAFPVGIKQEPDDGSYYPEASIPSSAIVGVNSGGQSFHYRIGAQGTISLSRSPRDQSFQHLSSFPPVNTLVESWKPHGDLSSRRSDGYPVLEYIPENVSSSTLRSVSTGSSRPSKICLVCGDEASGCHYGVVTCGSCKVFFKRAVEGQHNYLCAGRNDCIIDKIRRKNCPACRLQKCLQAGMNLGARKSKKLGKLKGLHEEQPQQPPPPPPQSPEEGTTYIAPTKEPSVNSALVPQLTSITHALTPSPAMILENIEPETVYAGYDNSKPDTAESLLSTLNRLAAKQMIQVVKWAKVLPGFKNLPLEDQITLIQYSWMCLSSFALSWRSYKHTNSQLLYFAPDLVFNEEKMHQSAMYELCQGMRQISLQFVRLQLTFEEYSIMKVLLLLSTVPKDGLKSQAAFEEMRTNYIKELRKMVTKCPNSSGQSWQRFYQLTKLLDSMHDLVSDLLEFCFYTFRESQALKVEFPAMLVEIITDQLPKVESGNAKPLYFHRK
# Summary of the method: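 Radioligand displacement, scintillation readout; tissue source adrenalectomized rat brain supernatant. Read 24 h post-dose. Screened in duplicate at 25 uM, DMSO negative control, controls on every plate; actives re-run in concentration series.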
# [7] = target: Retinoic acid receptor alpha (Homo sapiens) (UniProt P10276); test: NVS_NR_hRAR_Antagonist: NovaScreen (NVS) Nuclear Receptor Binding Assay for human Retinoic Acid Alpha Receptor Antagonism (RAR) (AID 2283358)
# Sequence of Retinoic acid receptor alpha (Homo sapiens) (P10276 whole entry, looked up): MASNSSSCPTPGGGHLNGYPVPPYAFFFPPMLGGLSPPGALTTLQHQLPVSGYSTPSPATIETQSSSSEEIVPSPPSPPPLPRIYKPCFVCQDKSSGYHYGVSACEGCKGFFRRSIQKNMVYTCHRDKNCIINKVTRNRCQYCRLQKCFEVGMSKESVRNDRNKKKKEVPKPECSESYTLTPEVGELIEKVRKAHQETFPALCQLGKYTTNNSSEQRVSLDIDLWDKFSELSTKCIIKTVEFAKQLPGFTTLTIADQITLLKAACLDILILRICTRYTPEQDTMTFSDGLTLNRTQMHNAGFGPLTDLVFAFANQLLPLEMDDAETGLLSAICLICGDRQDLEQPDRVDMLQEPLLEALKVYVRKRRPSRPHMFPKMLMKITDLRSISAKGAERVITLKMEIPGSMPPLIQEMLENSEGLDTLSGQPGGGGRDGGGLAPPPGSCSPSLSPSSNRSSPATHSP
# Summary of the method: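 Read-out: time-resolved FRET binding signal, 2 h post-dose, cell-free extracted protein. Antagonism scored as signal loss versus DMSO negative control. Primary single-concentration screen at 25 uM in duplicate; concentration series for actives.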
# [8] = target: human Peroxisome Proliferator-activated Receptor alpha (PPARa), PPARA (gene 5465) (UniProt Q07869); test: NVS_NR_hPPARa: NovaScreen (NVS) Nuclear Receptor Binding Assay for human Peroxisome Proliferator-activated Receptor alpha (PPARa) (AID 2283359);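 further: activity means loss of TR-FRET signal versus DMSO baseline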
# Sequence of human Peroxisome Proliferator-activated Receptor alpha (PPARa), PPARA (gene 5465) (Q07869 whole entry, looked up): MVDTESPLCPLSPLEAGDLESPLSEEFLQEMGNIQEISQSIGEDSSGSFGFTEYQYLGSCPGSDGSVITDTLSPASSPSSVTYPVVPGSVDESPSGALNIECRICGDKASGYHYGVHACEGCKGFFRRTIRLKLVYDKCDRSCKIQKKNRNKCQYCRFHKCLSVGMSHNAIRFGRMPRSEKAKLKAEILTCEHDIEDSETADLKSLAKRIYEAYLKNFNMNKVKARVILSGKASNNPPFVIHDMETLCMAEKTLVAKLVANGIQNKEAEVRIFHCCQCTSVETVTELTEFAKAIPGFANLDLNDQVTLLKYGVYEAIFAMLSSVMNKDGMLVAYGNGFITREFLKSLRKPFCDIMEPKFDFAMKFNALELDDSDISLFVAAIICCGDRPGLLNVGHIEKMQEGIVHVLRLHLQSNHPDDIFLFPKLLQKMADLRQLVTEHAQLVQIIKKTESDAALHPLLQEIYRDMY
# Summary of the method: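 TR-FRET signal measured at 1 h post-dosing; loss-of-signal versus DMSO negative control taken as activity. Extracted gene-protein, cell-free format. Initial single-point duplicates at 25 uM, then concentration-response retests.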
# PGR (gene 5241) = PGR (gene 5241) (UniProt P06401); test: NVS_NR_hPR: NovaScreen (NVS) Nuclear Receptor Binding Assay for human Progestron Receptor (PR) (AID 2283360);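 further: active means loss of bound radioligand signal versus DMSO baseline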
# Sequence of PGR (gene 5241) (P06401 whole entry, looked up): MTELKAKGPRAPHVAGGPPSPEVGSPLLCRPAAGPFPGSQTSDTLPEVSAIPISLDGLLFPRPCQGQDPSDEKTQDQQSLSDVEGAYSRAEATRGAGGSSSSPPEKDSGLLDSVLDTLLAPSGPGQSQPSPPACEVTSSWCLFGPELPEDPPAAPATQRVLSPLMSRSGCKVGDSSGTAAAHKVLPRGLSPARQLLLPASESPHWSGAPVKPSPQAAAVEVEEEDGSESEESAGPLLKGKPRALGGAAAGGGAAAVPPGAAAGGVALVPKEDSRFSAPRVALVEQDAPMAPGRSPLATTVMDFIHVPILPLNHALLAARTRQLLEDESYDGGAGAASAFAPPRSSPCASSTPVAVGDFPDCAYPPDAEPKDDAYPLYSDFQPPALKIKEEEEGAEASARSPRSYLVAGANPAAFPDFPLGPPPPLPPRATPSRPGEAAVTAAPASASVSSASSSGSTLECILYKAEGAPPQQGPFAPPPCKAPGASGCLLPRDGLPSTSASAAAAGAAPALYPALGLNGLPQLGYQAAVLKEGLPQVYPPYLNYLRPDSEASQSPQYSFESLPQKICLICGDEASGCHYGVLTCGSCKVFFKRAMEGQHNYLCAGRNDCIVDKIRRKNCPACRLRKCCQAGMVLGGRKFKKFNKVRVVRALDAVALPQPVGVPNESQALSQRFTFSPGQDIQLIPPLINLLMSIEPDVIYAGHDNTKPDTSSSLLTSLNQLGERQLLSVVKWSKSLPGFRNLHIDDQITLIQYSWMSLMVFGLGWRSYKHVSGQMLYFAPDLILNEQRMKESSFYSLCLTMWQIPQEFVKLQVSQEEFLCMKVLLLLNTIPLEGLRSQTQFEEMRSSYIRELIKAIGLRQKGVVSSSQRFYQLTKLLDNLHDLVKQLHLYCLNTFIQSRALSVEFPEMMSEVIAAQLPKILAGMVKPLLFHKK
# Summary of the method: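 T47D-derived receptor preparation, cell-free, with tritiated or iodinated radioligand displacement measured by scintillation 18 h post-dosing. Single 25 uM duplicate screen, then concentration series; signal loss relative to DMSO.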
compound,measurement,setting,value
O=C1CCCCC1,outcome,[1],inactive
same,outcome,[2],inactive
same,outcome,[3],inactive
same,outcome,[4],inactive
O=C(O)c1[nH]n(-c2ccc(S(=O)(=O)O)cc2)c(=O)c1N=Nc1ccc(S(=O)(=O)O)cc1,outcome,[1],inactive
same,outcome,[2],inactive
same,outcome,[5],inactive
O=C(O)CC(O)(CC(=O)O)C(=O)O,outcome,[1],inactive
same,outcome,[2],inactive
same,outcome,[3],inactive
same,outcome,[6],inactive
same,outcome,[4],inactive
same,outcome,[7],inactive
CCCCCCC(CCCCCCCCCCC(=O)OCC(COC(C)=O)OC(C)=O)OC(C)=O (stereo not drawn),outcome,[1],inactive
same,outcome,[2],inactive
same,outcome,[4],inactive
same,outcome,[8],inactive
O=C1O[C@H]([C@H](O)CO)C(O)=C1O,outcome,[4],inactive
O=C(O)c1cccnc1,outcome,[4],inactive
same,outcome,PGR (gene 5241),inactive
COC(=O)CCC(=O)OC,outcome,[1],inactive
same,outcome,[2],inactive
same,outcome,PGR (gene 5241),inactive
OCC(O)CO,outcome,PGR (gene 5241),inactive
O=C(NS(=O)(=O)/C=C/c1cccs1)c1ccc(F)cc1Br,outcome,[1],inactive
same,outcome,[2],inactive
same,outcome,[4],inactive
C=CCCCCCCCCCCCC,outcome,[4],inactive
O=C(Oc1ccccc1)c1cccc(C(=O)Oc2ccccc2)c1,outcome,[4],inactive
same,outcome,[8],inactive
CC(C)c1cccc(C(C)C)c1NC(=O)NS(=O)(=O)c1cc(C(C)(C)O)co1,outcome,[4],inactive
same,outcome,[8],inactive
CCCCCCC(C=O)=Cc1ccccc1,outcome,[4],inactive
CCCCCCCC(=O)OC,outcome,[1],inactive
same,outcome,[2],inactive
same,outcome,[4],inactive
NCCOCCOCCN,outcome,[4],inactive
Oc1ccc(O)cc1,outcome,[1],inactive
same,outcome,[2],inactive
same,outcome,[3],inactive
same,outcome,[4],inactive
same,outcome,[8],inactive
NC=O,outcome,[4],inactive
Cc1cn([C@H]2C=C[C@@H](CO)O2)c(=O)[nH]c1=O,outcome,[4],inactive
C#CC(O)C(CC)CCCC (stereo not drawn),outcome,[4],inactive
CO[C@@H]1COCC[C@@H]1N[C@@H]1CC[C@@](C(=O)N2CCc3ncc(C(F)(F)F)cc3C2)(C(C)C)C1,outcome,[4],inactive
same,outcome,PGR (gene 5241),inactive
CC(N)=O,outcome,[4],inactive
CC(=O)OC1CC(C)OC(C)O1 (stereo not drawn),outcome,[4],inactive
C=CCc1ccc(OC)c(OC)c1,outcome,[4],inactive
CC(COCC(C)OC(=O)c1ccccc1)OC(=O)c1ccccc1 (stereo not drawn),outcome,[4],inactive
O=C(O)CN(CC(=O)O)CC(=O)O,AC50,[1],10.9 µM (active)
same,outcome,[2],inactive
